Experimental data as given in PubChem BioAssay AID1159580 (chemical genetic matrix, 2015).
Where “and” joins values, the source holds several entries; their conditions need not be identical. Equal values may be shown once. About 2,000 (36%) of roughly 5,500 compounds were called active. Inconclusive results (about 18%) are left out. No stated cut-off is given here; in the data, active means normalized growth mostly below about 0.91 (no sharp cut-off); inconclusive means no clear call, values can overlap the other calls; inactive means mostly above about 0.92. The list shows a part of the results. A structure can be active in one record and inactive in another.

Test: chemical genetic growth profiling, strain panel (AID 1159580);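 further: tested at 20 µM; growth read once vehicle control cultures reached saturation at 30 °C; 1 = growth at the plate median or of vehicle wells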
Conditions: S. cerevisiae deletion strains, growth OD

Measured: normalized growth

Clc1ccccc1C(c1ccccc1)(c1ccccc1)n1ccnc1
inactive: locus YOL012C, strain htz1 0.23
active: locus YAL013W, strain DEP1, stronger effect = lower value 0.0556 and 0.0854 | locus YAL021C, strain ccr4, stronger effect = lower value 0.0659 | locus YAL026C, strain drs2, stronger effect = lower value 0.0665 | locus YAL030W, strain snc1, stronger effect = lower value 0.0563 | locus YAL040C, strain CLN3, stronger effect = lower value 0.613 | locus YBL061C, strain skt5, stronger effect = lower value 0.0604 | locus YBR009C, strain hhf1, stronger effect = lower value 0.0704 | locus YBR021W, strain FUR4, stronger effect = lower value 0.0896 | locus YBR023C, strain chs3, stronger effect = lower value 0.0661 | locus YBR171W, strain sec66, stronger effect = lower value 0.0777 | locus YBR229C, strain ROT2, stronger effect = lower value 0.0472 | locus YBR231C, strain swc5, stronger effect = lower value 0.0624 | locus YBR279W, strain paf1, stronger effect = lower value 0.0598 | locus YCL011C, strain gbp2, stronger effect = lower value 0.0573 | locus YCL016C, strain dcc1, stronger effect = lower value 0.066 | locus YCL029C, strain bik1, stronger effect = lower value 0.0623 | locus YCL061C, strain MRC1, stronger effect = lower value 0.0642 | locus YCL069W, strain vba3, stronger effect = lower value 0.0627 | locus YCR088W, strain abp1, stronger effect = lower value 0.0657 | locus YDL005C, strain med2, stronger effect = lower value 0.0759 | locus YDL035C, strain GPR1, stronger effect = lower value 0.0497 | locus YDL040C, strain nat1, stronger effect = lower value 0.058 | locus YDL074C, strain BRE1, stronger effect = lower value 0.0785 | locus YDL101C, strain DUN1, stronger effect = lower value 0.0582 | locus YDL134C, strain PPH21, stronger effect = lower value 0.0506 | locus YDL185W, strain tfp1, stronger effect = lower value 0.0604 | locus YDL192W, strain arf1, stronger effect = lower value 0.0622 | locus YDR001C, strain nth1, stronger effect = lower value 0.0587 | locus YDR069C, strain doa4, stronger effect = lower value 0.0629 | locus YDR101C, strain arx1, stronger effect = lower value 0.0588 | locus YDR137W, strain rgp1, stronger effect = lower value 0.103 | locus YDR150W, strain NUM1, stronger effect = lower value 0.0555 | locus YDR159W, strain sac3, stronger effect = lower value 0.0888 | locus YDR162C, strain NBP2, stronger effect = lower value 0.0501 | locus YDR195W, strain ref2 0.125 | locus YDR297W, strain sur2, stronger effect = lower value 0.0578 | locus YDR318W, strain mcm21, stronger effect = lower value 0.0626 | locus YDR334W, strain swr1, stronger effect = lower value 0.0633 | locus YDR335W, strain msn5, stronger effect = lower value 0.0619 | locus YDR388W, stronger effect = lower value 0.0576 | locus YDR392W, strain spt3, stronger effect = lower value 0.0716 | locus YDR502C, strain sam2, stronger effect = lower value 0.0632 | locus YEL003W, strain gim4, stronger effect = lower value 0.0556 | locus YEL037C, strain rad23, stronger effect = lower value 0.0574 | locus YEL061C, strain CIN8 (second series), stronger effect = lower value 0.0638 | locus YEL061C, strain CIN8, stronger effect = lower value 0.0506 | locus YER002W, strain NOP16, stronger effect = lower value 0.0949 | locus YER015W, strain faa2, stronger effect = lower value 0.0658 | locus YER016W, strain bim1, stronger effect = lower value 0.0637 | locus YER110C, stronger effect = lower value 0.0769 | locus YER111C, strain swi4, stronger effect = lower value 0.0727 | locus YER155C, strain BEM2 (second series), stronger effect = lower value 0.0917 | locus YER155C, strain BEM2, stronger effect = lower value 0.0644 | locus YER167W, strain BCK2, stronger effect = lower value 0.0514 | locus YFR010W, strain ubp6, stronger effect = lower value 0.0718 | locus YGL078C, strain dbp3, stronger effect = lower value 0.0828 | locus YGL086W, strain mad1, stronger effect = lower value 0.0584 | locus YGL167C, strain pmr1, stronger effect = lower value 0.0741 | locus YGL173C, strain kem1, stronger effect = lower value 0.07 | locus YGL227W, strain vid30, stronger effect = lower value 0.0633 | locus YGL240W, strain doc1, stronger effect = lower value 0.0729 | locus YGL248W, strain PDE1, stronger effect = lower value 0.0484 | locus YGL253W, strain hxk2, stronger effect = lower value 0.0556 | locus YGR078C, strain PAC10, stronger effect = lower value 0.0496 | locus YGR135W, strain pre9, stronger effect = lower value 0.0631 | locus YGR252W, strain gcn5, stronger effect = lower value 0.165 | locus YHR013C, strain ard1, stronger effect = lower value 0.105 | locus YHR027C, strain rpn1, stronger effect = lower value 0.0633 | locus YHR030C, strain SLT2, stronger effect = lower value 0.0505 and 0.1 | locus YHR079C, strain IRE1 (second series), stronger effect = lower value 0.0577 | locus YHR079C, strain IRE1, stronger effect = lower value 0.135 | locus YHR094C, strain hxt1, stronger effect = lower value 0.059 | locus YHR129C, strain ARP1, stronger effect = lower value 0.0557 | locus YHR142W, strain chs7, stronger effect = lower value 0.0738 | locus YHR200W, strain rpn10, stronger effect = lower value 0.0614 | locus YIL066C, strain RNR3, stronger effect = lower value 0.0483 | locus YIL073C, strain SPO22, stronger effect = lower value 0.112 | locus YIL125W, strain kgd1, stronger effect = lower value 0.0895 | locus YIR030C, strain dcg1, stronger effect = lower value 0.0606 | locus YJL092W, strain hpr5, stronger effect = lower value 0.0611 | locus YJL095W, strain BCK1 (second series), stronger effect = lower value 0.059 | locus YJL095W, strain BCK1, stronger effect = lower value 0.0611 and 0.105 | locus YJL115W, strain asf1, stronger effect = lower value 0.0739 | locus YJL129C, strain trk1, stronger effect = lower value 0.0834 | locus YJL134W, strain LCB3, stronger effect = lower value 0.0474 | locus YJL154C, strain vps35, stronger effect = lower value 0.0614 | locus YJL164C, strain tpk1, stronger effect = lower value 0.0678 | locus YJL166W, strain qcr8, stronger effect = lower value 0.064 | locus YJL168C, strain set2, stronger effect = lower value 0.0596 | locus YJL187C, strain SWE1 (second series), stronger effect = lower value 0.0488 | locus YJR043C, strain POL32, stronger effect = lower value 0.0648 | locus YJR066W, strain TOR1, stronger effect = lower value 0.016 | locus YKL009W, strain mrt4, stronger effect = lower value 0.0996 | locus YKL068W, stronger effect = lower value 0.0901 | locus YKL085W, strain MDH1 (second series), stronger effect = lower value 0.0744 | locus YKL085W, strain MDH1, stronger effect = lower value 0.0744 | locus YKL160W, strain elf1, stronger effect = lower value 0.0633 | locus YKR001C, strain vps1, stronger effect = lower value 0.0631 | locus YKR026C, strain gcn3, stronger effect = lower value 0.0593 | locus YKR091W, strain srl3, stronger effect = lower value 0.0594 | locus YLL001W, strain dnm1, stronger effect = lower value 0.0628 | locus YLL026W, stronger effect = lower value 0.0716 | locus YLL041C, strain sdh2, stronger effect = lower value 0.0574 | locus YLR027C, strain aat2, stronger effect = lower value 0.0566 | locus YLR039C, strain RIC1, stronger effect = lower value 0.0954 | locus YLR058C, strain SHM2, stronger effect = lower value 0.048 | locus YLR102C, strain apc9, stronger effect = lower value 0.0623 | locus YLR113W, strain HOG1, stronger effect = lower value 0.156 | locus YLR221C, strain rsa3, stronger effect = lower value 0.0591 | locus YLR258W, strain gsy2, stronger effect = lower value 0.0599 | locus YLR262C, strain YPT6 (second series), stronger effect = lower value 0.0778 | locus YLR262C, strain YPT6, stronger effect = lower value 0.109 | locus YLR268W, strain sec22, stronger effect = lower value 0.0686 | locus YLR320W, strain mms22, stronger effect = lower value 0.0761 | locus YLR330W, strain CHS5, stronger effect = lower value 0.0528 | locus YLR342W, strain FKS1 (second series), stronger effect = lower value 0.0674 | locus YLR342W, strain FKS1, stronger effect = lower value 0.0672 | locus YLR357W, strain rsc2, stronger effect = lower value 0.126 | locus YLR370C, strain arc18, stronger effect = lower value 0.0649 | locus YLR371W, strain rom2, stronger effect = lower value 0.0633 | locus YLR384C, strain iki3, stronger effect = lower value 0.0655 | locus YLR418C, strain cdc73, stronger effect = lower value 0.0956 | locus YML016C, strain PPZ1, stronger effect = lower value 0.0479 | locus YML032C, strain rad52, stronger effect = lower value 0.0691 | locus YML120C, strain ndi1, stronger effect = lower value 0.058 | locus YML124C, strain tub3, stronger effect = lower value 0.0616 | locus YMR058W, strain fet3, stronger effect = lower value 0.0615 | locus YMR078C, strain ctf18, stronger effect = lower value 0.0734 | locus YMR125W, strain sto1, stronger effect = lower value 0.0678 | locus YMR129W, stronger effect = lower value 0.0585 | locus YMR205C, strain PFK2, stronger effect = lower value 0.0848 | locus YMR223W, strain ubp8, stronger effect = lower value 0.0652 | locus YMR231W, strain pep5, stronger effect = lower value 0.0713 | locus YMR307W, strain GAS1, stronger effect = lower value 0.125 | locus YNL067W, strain RPL9B, stronger effect = lower value 0.0471 | locus YNL071W, strain lat1, stronger effect = lower value 0.0635 | locus YNL153C, strain GIM3, stronger effect = lower value 0.695 | locus YNL175C, strain NOP13, stronger effect = lower value 0.0913 | locus YNL183C, strain NPR1, stronger effect = lower value -0.00509 | locus YNL197C, strain WHI3, stronger effect = lower value 0.0874 | locus YNL209W, strain ssb2, stronger effect = lower value 0.0647 | locus YNL224C, strain SQS1, stronger effect = lower value 0.109 | locus YNL233W, strain BNI4, stronger effect = lower value 0.0563 | locus YNL248C, strain rpa49, stronger effect = lower value 0.0733 | locus YNL250W, strain rad50, stronger effect = lower value 0.0869 | locus YNL271C, strain bni1, stronger effect = lower value 0.0905 | locus YNL298W, strain CLA4, stronger effect = lower value 0.0742 | locus YNL307C, strain MCK1, stronger effect = lower value 0.0679 | locus YNL322C, strain KRE1 (second series), stronger effect = lower value 0.0616 | locus YNR049C, strain mso1, stronger effect = lower value 0.0594 | locus YNR052C, strain pop2, stronger effect = lower value 0.0613 | locus YOL006C, strain TOP1, stronger effect = lower value 0.115 | locus YOL147C, strain pex11, stronger effect = lower value 0.0589 | locus YOR001W, strain rrp6, stronger effect = lower value 0.075 | locus YOR061W, strain CKA2, stronger effect = lower value 0.0463 | locus YOR069W, strain VPS5, stronger effect = lower value 0.0473 | locus YOR070C, strain gyp1, stronger effect = lower value 0.0595 | locus YOR080W, strain dia2, stronger effect = lower value 0.0658 | locus YOR083W, strain WHI5 (second series), stronger effect = lower value 0.0984 | locus YOR083W, strain WHI5, stronger effect = lower value 0.0702 | locus YOR106W, strain vam3, stronger effect = lower value 0.0682 | locus YOR136W, strain idh2, stronger effect = lower value 0.0727 | locus YOR144C, strain elg1, stronger effect = lower value 0.0577 | locus YOR184W, strain ser1, stronger effect = lower value 0.0702 | locus YOR231W, strain MKK1, stronger effect = lower value 0.117 | locus YOR265W, strain rbl2, stronger effect = lower value 0.0588 | locus YOR270C, strain vph1, stronger effect = lower value 0.092 | locus YOR290C, strain snf2, stronger effect = lower value 0.0637 | locus YOR316C, strain cot1, stronger effect = lower value 0.0603 | locus YPL051W, strain arl3, stronger effect = lower value 0.0647 | locus YPL055C, strain LGE1, stronger effect = lower value 0.0751 | locus YPL078C, strain atp4, stronger effect = lower value 0.0637 | locus YPL106C, strain sse1, stronger effect = lower value 0.0995 | locus YPL240C, strain hsp82, stronger effect = lower value 0.0582 | locus YPL256C, strain CLN2, stronger effect = lower value 0.127 | locus YPR119W, strain clb2, stronger effect = lower value 0.0642 | locus YPR141C, strain kar3, stronger effect = lower value 0.096 | locus YPR163C, strain tif3, stronger effect = lower value 0.0728 | locus YPR167C, strain met16, stronger effect = lower value 0.0634 | strain wtn01, stronger effect = lower value 0.0677
0.0559 (active) and 0.976 (inactive): locus YMR263W, strain SAP30, stronger effect = lower value
